Measured values taken from ChEMBL document CHEMBL3988442, “University of Dundee, Small-Polar-MMV Screening Library” (2021).
Out of some 66,000 compounds screened, about 960 (1.5%) showed an effect of 50% or more. What follows is part of a selection rich in strong results, with near analogues and random picks from the rest.

System: Trypanosoma brucei
Test: Trypanosoma brucei 72 hour study
Assay type: functional, organism-based
Design: scale not given: in the data most compounds retested in dose-response had high values

CN(C)CCOCc1cncc2c1CCN(Cc1ccccn1)C2.O=C(O)C(F)(F)F.O=C(O)C(F)(F)F.O=C(O)C(F)(F)F
Percent Effect (30.3 µM, […]): -28.23%

Cc1nc(CN2CC[C@H]3[C@@H]2CCC(=O)N3c2cnn(C)c2)cs1.O=C(O)C(F)(F)F
Percent Effect (30.3 µM, […]): -10.95%

Cc1ccc(CN(CCCn2ccnc2)Cc2c[nH]nc2C(C)(C)C)s1.O=C(O)CC(O)(CC(=O)O)C(=O)O
Percent Effect (30.3 µM, […]): -172%

Cc1ccc(C(NC(=O)C2CC2)c2cccc(S(C)(=O)=O)c2)cc1 (centres undefined)
Percent Effect (30 µM, 30.03 µM): -25.5%

CN(C)CC(C)(O)CNC(=O)Nc1sc2ccccc2c1Cl (centres undefined)
Percent Effect (30.3 µM, […]): 103.3%

CN(C)C(=O)CCNC(=O)Nc1sc2ccccc2c1Cl
Percent Effect (30.3 µM, […]): -534.4%

CS(=O)(=O)CCNC(=O)Nc1sc2ccccc2c1Cl
Percent Effect (30.3 µM, […]): -157.9%

Cn1nc(COCC2CC2)c2c1CCN(Cc1cccs1)C2.O=C(O)C(F)(F)F
Percent Effect (30.3 µM, […]): -72.61%

O=C(O)C(F)(F)F.c1cncc(N2CCCn3nnc(COCC4CC4)c3C2)c1
Percent Effect (30.3 µM, […]): -2.195%

CN(C)CCN1C(=O)CCCC12CCCN(C(=O)c1cc[nH]n1)C2.O=C(O)C(F)(F)F (centres undefined)
Percent Effect (30.3 µM, […]): -2.017%

CCOc1ncccc1CNC(=O)NC(C)Cn1cccn1 (centres undefined)
Percent Effect (10 µM): -0.2891%
Percent Effect (30.3 µM, […]): 0.8601%

Cc1cc(C)n(C2CCCN(C(=O)c3ccc(F)cc3F)C2)n1 (centres undefined)
Percent Effect (30 µM, 30.03 µM): 59.51%

Cc1nc(C)n(C2CCCN(C(=O)c3ccc(F)cc3F)C2)n1 (centres undefined)
Percent Effect (30 µM, 30.03 µM): 1.062%

Cc1cc(C)n(C2CCCN(C(=O)c3cccc(F)c3F)C2)n1 (centres undefined)
Percent Effect (30 µM, 30.03 µM): -91.58%

Cn1cc(N2C(=O)CC[C@@H]3[C@H]2CCN3CC2CCOCC2)cn1.O=C(O)C(F)(F)F
Percent Effect (30.3 µM, […]): -7.648%

CC(=O)N1CCC2(CCN(Cc3ccccn3)C2=O)C1.O=C(O)C(F)(F)F (centres undefined)
Percent Effect (30 µM, 30.03 µM): 1.584%

Clc1cc(Cl)cc(CN2CCC(NCc3ncc[nH]3)CC2)c1
Percent Effect (30.3 µM, […]): -65.03%

Clc1cc(Cl)cc(CN2CCC(NCc3cc[nH]n3)CC2)c1
Percent Effect (30.3 µM, […]): 90.13%

Clc1cccc(N2CCC(NCc3cc[nH]n3)C2)c1 (centres undefined)
Percent Effect (30 µM, 30.03 µM): 15.76%

Cc1ccc(CN2CCc3ncc(CNC(=O)C4CCC4)n3CC2)o1.O=C(O)C(F)(F)F
Percent Effect (30.3 µM, […]): -36.54%

CCC(C)(C)n1nnnc1C(c1cccs1)N1CCc2ccccc2C1 (centres undefined)
Percent Effect (30.3 µM, […]): 99.92%

CCC(C)(C)n1nnnc1C(c1cccs1)N1CCCCC1 (centres undefined)
Percent Effect (30.3 µM, […]): 13.9%

CCC(CNC(=O)c1ccccn1)N1CCc2ccccc2C1 (centres undefined)
Percent Effect (30 µM, 30.03 µM): -43.95%

Cc1noc(C)c1C(=O)NCC(C)N1CCc2ccccc21 (centres undefined)
Percent Effect (10 µM): -61.25%

CCC(C)(C)n1nnnc1C(c1cccs1)N1CCc2ccccc21 (centres undefined)
Percent Effect (30.3 µM, […]): 72.61%

COc1ccc(-c2n[nH]c(C)c2CC(=O)N2CCOCC2)cc1
Percent Effect (30 µM, 30.03 µM): 6.943%

CNC(=O)c1cc2c(nc1NCC1CC1)CCN(S(C)(=O)=O)CC2.O=C(O)C(F)(F)F
Percent Effect (30 µM, 30.03 µM): -3.721%

Cc1csc(C(=O)N2CC[C@H](Oc3cccnc3C)[C@@H](O)CC2)c1
Percent Effect (30.3 µM, […]): -24.66%

COc1ccc(CN2CCn3cccc3C2C)cc1F (centres undefined)
Percent Effect (30 µM, 30.03 µM): 11.74%

CN1CC2(CCN(Cc3cccc(C#N)c3)CC2)CC1=O
Percent Effect (30 µM, 30.03 µM): -2.169%

NC(=O)c1ccc(CN2C(=O)C3(CCNCC3)Nc3ccccc32)cc1
Percent Effect (30 µM, 30.03 µM): 8.328%

N#Cc1cccc(CN2C(=O)C3(CCNCC3)Nc3ccccc32)c1
Percent Effect (30 µM, 30.03 µM): 83.34%

CC(C)c1ccc(CN2C(=O)C3(CCNCC3)Nc3ccccc32)cc1
Percent Effect (30 µM, 30.03 µM): 101.9%

C=Cc1ccc(CN2C(=O)C3(CCNCC3)Nc3ccccc32)cc1
Percent Effect (30 µM, 30.03 µM): -41.13%

N#Cc1cccc(CN2C(=O)c3ccccc3CS2(=O)=O)c1
Percent Effect (30 µM, 30.03 µM): -36.86%

O=C(O)C(F)(F)F.O=C(O)C(F)(F)F.c1cc(CN2Cc3nccn3CC(Cn3cncn3)C2)ccn1 (centres undefined)
Percent Effect (30 µM, 30.03 µM): -13.09%

CNC(=O)CN1CCc2c(CNc3nccs3)n[nH]c2C1.O=C(O)C(F)(F)F
Percent Effect (30 µM, 30.03 µM): -11.16%

Cc1cc(N(C)CC2COc3ccccc3O2)nc(C)n1 (centres undefined)
Percent Effect (30.3 µM, […]): -13.97%

CCN1CC(CN(C)c2cc(C)nc(N)n2)Oc2ccccc21 (centres undefined)
Percent Effect (30.3 µM, […]): 98.13%

Cc1cc(N(C)CC2COc3ccccc3O2)nc(N)n1 (centres undefined)
Percent Effect (30.3 µM, […]): -9.48%

CC(C)CS(=O)(=O)N1C[C@H]2C[C@H](C(=O)Nc3cccnc3)[C@@H](C1)O2
Percent Effect (30 µM, 30.03 µM): -5.396%

COCCO[C@H]1CCN(c2ccc(C)nn2)[C@H]1Cc1cccnc1.O=C(O)C(F)(F)F.O=C(O)C(F)(F)F
Percent Effect (30.3 µM, […]): -12.33%

COc1ccccc1CN1C[C@@H]2COC[C@]2(COc2cccnc2)C1.O=C(O)C(F)(F)F.O=C(O)C(F)(F)F
Percent Effect (30 µM, 30.03 µM): -13.45%

COc1cc(N2C[C@@H]3COC[C@]3(COc3ncccc3F)C2)ncn1.O=C(O)C(F)(F)F.O=C(O)C(F)(F)F
Percent Effect (30 µM, 30.03 µM): 51.8%

COc1ccccc1CN1C[C@@H]2COC[C@]2(COCc2ccncc2)C1.O=C(O)C(F)(F)F.O=C(O)C(F)(F)F
Percent Effect (30 µM, 30.03 µM): 59.56%

COc1cc(N2C[C@@H]3COC[C@]3(COCc3ccccn3)C2)ncn1.O=C(O)C(F)(F)F.O=C(O)C(F)(F)F
Percent Effect (30 µM, 30.03 µM): -23.44%

COc1cc(N2C[C@@H]3COC[C@]3(COc3ccccn3)C2)ncn1.O=C(O)C(F)(F)F.O=C(O)C(F)(F)F
Percent Effect (30.3 µM, […]): -11.8%

Fc1cccc(CN2C[C@@H]3COC[C@]3(COCc3ccncc3)C2)c1.O=C(O)C(F)(F)F.O=C(O)C(F)(F)F
Percent Effect (30 µM, 30.03 µM): -8.118%
